Screening data from PubChem.
Most compounds without a hit are left out; they make up all but 1.6% or so of the library.
Vif inh – HIV Vif self-association inhibitors, primary screen, imaging, HEK293T, single point; HEK293T cells, Vif self-association by quenched fluorescence, 24 h; inhibition, % at 7.49 µM; 340,000 tested, 0.35% active; AID 602346, 2012; in the data active means inhibition above about 50%, passing the limit was not always enough; inconclusive means no clear call, values can overlap the other calls; inactive means below about 31%
RAD54 branch – inhibitors of human RAD54 branch migration, primary screen, biochemical, fluorescence, single point; inhibition, % at 10.4 µM; AID 602329, 2012; DNA repair and recombination protein RAD54-like (Homo sapiens), Q92698; 360,000 tested, 0.14% active; RAD54 Holliday junction branch migration, FAM/BHQ fluorescence;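 active means mean normalized replicate activity at least 40 and at least half of replicates scoring 40 or more; inconclusive means only one of the two criteria met; inactive means mean below 40 and under half of replicates reaching 40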;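 further: 0% = median of neutral control wells and 100% = median of positive control wells; inhibitors cause a drop in the FAM fluorescence signal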
Glyco luc inh – increase of ERlucT glycosylation luciferase signal, primary screen, N-linked glycosylation inhibitor project, D54 ERlucT cells, luminescence, set 2. reporter increase, % at 12.5 µM. 360,000 tested, 0.23% active. AID 588692, 2011. D54 ERlucT glycosylation luciferase reporter, 24 h; percent of 100 nM tunicamycin response;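 active means mean luciferase reporter signal, scaled so untreated is 0 and the glycosylation-blocking control 100, at or above a set limit in every replicate; inconclusive means mean reaches the limit but not every replicate does; inactive means mean below the limit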;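 further: luciferase carries N-glycosylation sites so blocking glycosylation raises the light; 0% = median of neutral control wells and 100% = median of 100 nM tunicamycin wells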
ABCB6 inh MLPCN – ABCB6 transporter inhibitors, primary screen, K562-ABCB6 cells, flow cytometry, MLPCN library; ATP-binding cassette sub-family B member 6 (Homo sapiens), Q9NP58; K562-ABCB6 porphyrin accumulation, 1 h; hits give low values; fluorescence ratio to DMSO, % at 10 µM; 360,000 tested, 0.19% active; AID 602162, 2011;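 active means fluorescence ratio to DMSO below 75%, the collection mean minus 3 SD; inconclusive means too few cells collected in the well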;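 further: signal is porphyrin accumulated inside mitochondria; 100% equals median channel fluorescence of DMSO control wells; lower ratio means ABCB6 inhibition with less porphyrin fluorescence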
Target sequence (Q9NP58 whole entry, looked up): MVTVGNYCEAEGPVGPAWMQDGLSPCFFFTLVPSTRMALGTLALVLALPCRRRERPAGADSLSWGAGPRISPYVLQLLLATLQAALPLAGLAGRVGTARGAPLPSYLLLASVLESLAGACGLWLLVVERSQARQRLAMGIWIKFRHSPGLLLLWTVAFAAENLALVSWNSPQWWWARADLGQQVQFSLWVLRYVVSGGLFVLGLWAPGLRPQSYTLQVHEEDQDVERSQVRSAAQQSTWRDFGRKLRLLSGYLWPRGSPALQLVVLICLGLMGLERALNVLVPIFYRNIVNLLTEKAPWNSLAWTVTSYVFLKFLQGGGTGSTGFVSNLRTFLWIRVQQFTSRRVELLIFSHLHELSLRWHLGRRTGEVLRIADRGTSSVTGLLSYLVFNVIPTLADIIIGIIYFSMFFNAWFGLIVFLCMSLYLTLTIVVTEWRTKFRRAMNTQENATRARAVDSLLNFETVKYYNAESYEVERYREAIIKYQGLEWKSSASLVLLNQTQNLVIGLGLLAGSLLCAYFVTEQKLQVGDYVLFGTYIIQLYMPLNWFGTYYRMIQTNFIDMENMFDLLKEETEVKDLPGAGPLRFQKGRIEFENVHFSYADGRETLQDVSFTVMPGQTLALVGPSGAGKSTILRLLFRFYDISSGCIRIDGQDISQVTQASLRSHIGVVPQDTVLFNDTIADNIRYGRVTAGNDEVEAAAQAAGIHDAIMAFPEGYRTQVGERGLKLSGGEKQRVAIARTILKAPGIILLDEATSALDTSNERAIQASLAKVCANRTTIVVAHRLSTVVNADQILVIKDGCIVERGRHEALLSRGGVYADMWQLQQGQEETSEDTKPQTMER
Myeloid diff MLP – induction of myeloid progenitor differentiation, primary screen, cell-based, flow cytometry, MLPCN library; ER-HoxA9 myeloid progenitors, lysozyme-GFP differentiation; calls only at 10 µM; 360,000 tested, 1% active;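 active means normalized GFP-positive differentiation at or above the plate's own cutoff, the solvent-only control mean plus 3 SD; inconclusive means no clear call, values can overlap the other calls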;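 further: cells exposed to compound for four days before flow analysis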
Myeloid diff CP1 – inducers of myeloid progenitor differentiation, confirmation, cell-based, GFP/Mac1 flow cytometry, cherry pick 01. shares compounds with Myeloid diff MLP. ER-HoxA9 myeloid progenitors, GFP/Mac1 double-positive flow. calls only. 2,300 tested, 2% active. AID 651706, 2012;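 active means share of green or green-and-red cells above 9 and 9% in run 1 or 4 and 3% in run 2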
GFP autofluor – compound fluorescence in myeloid differentiation counter-screen; fluorescence response, % (concentration not given with the values); ER-HoxA9 myeloid progenitors, no estrogen, GFP autofluorescence flow cytometry; vehicle wells 0%, positive control 100%; AID 651707; 2,300 tested, 7.4% active; shares compounds with Myeloid diff MLP;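 active means over 5% cells positive for green fluorescent reporter, or over 2% positive for both it and APC stain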;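 further: range taken on the double positive population between DMSO and positive control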
* marks the source's active call; other numbers are inactive results; i = inactive; ? = inconclusive; nt = not tested or not shown; + = active, no number.

SMILES | Vif inh | RAD54 branch | Glyco luc inh | ABCB6 inh MLPCN | Myeloid diff MLP | Myeloid diff CP1 | GFP autofluor
O=C(C[C@@H]1C[C@H]2c3cc(NC(=O)C4CCOCC4)ccc3O[C@H]2[C@H](CO)O1)NCCc1ccccc1 | nt | -18.2 | nt | nt | nt | nt | nt
CCC(C)Nc1nc(OCC(F)(F)F)nc(OCC(F)(F)F)n1 (stereo unspecified) | -3.8 | 1.7 | 1.4 | 96.0 | i | nt | nt
CCOC(=O)c1c(C)c(C(=O)Nc2cc(OC)ccc2OC)c(C)n1CC | -10.5 | 3.0 | 8.2 | 105.0 | + | i | 1.3
O=S(=O)(c1ccc2c(c1)OCCO2)N1CCC(c2nc3ccc(Cl)cc3[nH]2)CC1 | -8.7 | 1.1 | 1.0 | 97.0 | i | i | 0.0
Cc1ccc(NS(=O)(=O)c2cc3c4c(cccc4c2)C(=O)NC3=O)cc1C | nt | -9.9 | 3.1 | 98.0 | + | i | 2.5
CCOc1ccc(C(=O)C[n+]2cccc3cc(C)ccc32)cc1 | 3.5 | -2.6 | -1.2 | 558.0 | + | i | 54.0*
COc1ccc(N/C=C2/CCCCC2=O)cc1 | -14.7 | 9.8 | 1.8 | 101.0 | i | i | 0.7
CCOc1cc2[nH]c(=S)n(Cc3ccc(C(=O)NCCCN4CCOCC4)cc3)c(=O)c2cc1OCC | 1.0 | 4.8 | -7.6 | 97.0 | ? | nt | nt
Cn1ccc2c(-c3ccc(C(C)(C)C)cc3)cc3c(c21)C1CCC3O1 (stereo unspecified) | nt | 4.4 | -11.9 | 104.0 | + | + | 0.0
COCCCN1C(=O)C(=O)/C(=C(/O)c2ccc(OC(C)C)cc2)C1c1ccncc1 (stereo unspecified) | -0.2 | 11.7 | 1.0 | 96.0 | i | i | 0.2
O=C1CCCN1CCCN1C(=O)N[C@@H](Cc2ccccc2)C1=O | 6.2 | -13.5 | 1.2 | 100.0 | i | nt | nt
CC(=O)Oc1ccc(/C=C2/SC(=S)N(Cc3ccccc3)C2=O)cc1 | 32.9 | -8.0 | 1.6 | 138.0 | + | i | 37.5*
COCC(C)NCc1cccc(OC)c1OC (stereo unspecified) | 1.3 | nt | 1.1 | 718.0 | i | i | 0.3
CCCNC(=O)C[C@@H]1C[C@H]2c3cc(NC(=O)Nc4ccccc4)ccc3O[C@H]2[C@@H](CO)O1 | nt | -5.1 | nt | nt | nt | nt | nt
Cc1cccc(N2CCN(C(=O)NCc3ccc(Cl)cc3)CC2)c1 | -3.1 | -4.4 | 5.4 | 98.0 | i | i | 0.0
CCCNC(=O)C[C@H]1CC[C@H]2[C@@H](COC[C@@H](O)CN2Cc2ccccc2F)O1 | nt | 4.7 | nt | nt | nt | nt | nt
C[C@H]1CN([C@@H](C)CO)S(=O)(=O)c2ccc(C3=CCCC3)cc2O[C@H]1CN(C)CC1CCOCC1 | nt | 2.1 | nt | nt | nt | nt | nt
CCNC(=O)C[C@H]1CC[C@H]2[C@H](COc3ccc(NC(=O)c4ccc(C(F)(F)F)cc4)cc3C(=O)N2C)O1 | nt | 6.9 | nt | nt | nt | nt | nt
C[C@@H]1CN([C@H](C)CO)C(=O)Cc2cc(N(C)C)ccc2O[C@@H]1CN(C)S(=O)(=O)c1ccccc1 | nt | -2.8 | nt | nt | nt | nt | nt
C=Cn1cc[n+](CC(=O)c2ccc(C)cc2)c1 | -2.3 | nt | -1.1 | 105.0 | i | nt | nt
COc1ccc(Nc2nnc(SCc3cn4c(C)cccc4n3)s2)cc1 | -1.0 | 1.3 | 7.2 | 97.0 | + | i | 0.0
CO[C@H]1CN(C)C(=O)c2cc(NC(C)=O)ccc2OC[C@@H](C)N(C(=O)c2ccncc2)C[C@H]1C | nt | -10.0 | nt | nt | nt | nt | nt
NC(=O)CSc1nnc(-c2cccc(S(=O)(=O)N3CCCCC3)c2)o1 | 2.7 | nt | 1.8 | 94.0 | i | nt | nt
Cc1cc2c(cc1C)N(CC(=O)N1CCCC1)C(=O)CC(c1ccccc1)=N2 | -3.4 | 5.2 | -0.3 | 99.0 | i | i | 0.0
CS(=O)(=O)c1ccc2nc(NC(=O)CS(=O)(=O)Cc3ccccc3)sc2c1 | -2.3 | nt | 0.7 | 88.0 | + | i | 0.0
SMILES | Vif inh | RAD54 branch | Glyco luc inh | ABCB6 inh MLPCN | Myeloid diff MLP | Myeloid diff CP1 | GFP autofluor
CCN1/C(=C\C=C2\C(=O)N(C)C(=S)N2C)Sc2ccccc21 | 1.9 | nt | -3.8 | 122.0 | i | i | 0.4
CC(c1cccs1)N(Cc1ccco1)C(=O)Nc1ccc(Cl)c(Cl)c1 (stereo unspecified) | -8.8 | 5.5 | -5.5 | 97.0 | i | nt | nt
CS(=O)(=O)N1N=C(c2cccs2)CC1c1ccccc1O (stereo unspecified) | -2.4 | nt | 0.3 | 208.0 | i | nt | nt
CS(=O)(=O)c1ccc(C(=O)NNC(=O)c2cc(-c3ccccc3)n[nH]2)cc1 | 4.9 | -4.0 | 0.6 | 96.0 | i | nt | nt
COc1cccc(C(O)c2nc(-c3ccccc3C)cs2)c1 (stereo unspecified) | 1.0 | -3.3 | -0.1 | 101.0 | + | i | 0.3
Cc1csc(SCC(=O)c2c(N)n(CC(C)C)c(=O)n(C)c2=O)n1 | 0.3 | -2.9 | 2.5 | 97.0 | + | i | 51.4*
COCC(=O)Nc1ccc2c(c1)C(=O)N(C)C[C@@H](OC)[C@H](C)CN(Cc1ccccn1)[C@H](C)CO2 | nt | -4.4 | nt | nt | nt | nt | nt
O=C(NCCNS(=O)(=O)c1cccc(C(F)(F)F)c1)c1cc(OCC(F)(F)F)ccc1OCC(F)(F)F | 16.5 | 0.7 | 0.9 | 92.0 | i | i | 0.0
CCOc1ccccc1NC(=O)CN(c1cc(C)cc(C)c1)S(=O)(=O)c1c(C)noc1C | -2.9 | 11.1 | -2.5 | 96.0 | i | nt | nt
COc1ccc(C(CNC(=O)COc2ccccc2C#N)N2CCOCC2)cc1 (stereo unspecified) | 8.4 | -0.8 | 0.2 | 100.0 | + | i | 0.0
CC=Cc1ccc2n(c1=O)C[C@@H]1[C@@H](CO)[C@H](C(=O)N3CCOCC3)N(Cc3ccccc3OC)[C@H]21 (mixture of isomers) | nt | -6.4 | nt | nt | nt | nt | nt
COc1ccc(CN(C)C[C@H]2Oc3ccc(NC(=O)NC4CCCCC4)cc3C(=O)N([C@@H](C)CO)C[C@H]2C)cc1 | nt | -10.0 | nt | nt | nt | nt | nt
CC(=O)N[C@@H]1CC[C@@H](CCNC(=O)Nc2ccc(C(F)(F)F)cc2)O[C@@H]1CO | nt | -2.3 | nt | nt | nt | nt | nt
Cc1ccc(S(=O)(=O)CCc2nnc(NC(=O)c3cnccn3)s2)cc1 | nt | -21.7 | 2.1 | 98.0 | i | nt | nt
O=C(NC1Cc2ccccc2C1)[C@H]1[C@H](CO)[C@H]2Cn3c(cccc3=O)[C@H]2N1C(=O)C1CCC1 | nt | 5.5 | nt | nt | nt | nt | nt
CCN(CC)S(=O)(=O)c1cc(OCC(N)=O)c(C)cc1Cl | -2.3 | nt | 2.0 | 110.0 | i | i | 0.2
